# Shown are actives, neighbours in structure and some others; about 0.85% of the full set was active somewhere.
# MmCpn inh – Inhibitors of TCP-1 ring complex (TRiC) of Methanococcus maripaludis (MmCpn): qHTS | Chaperonin Mm-Cpn (Methanococcus maripaludis) | Potency, µM (titrated, usually from 76.9 µM), inactives show at the highest dose activity, negative = inhibition, most hits filed as inhibitors | actives 0.031% (n = 330,000) | purified Mm-Cpn ATPase, ADP Transcreener TR-FRET; also: potency is read from the fitted curve at half-maximal effect; % is scaled to controls: 0 for no effect and ±100 for the full control effect; nearly all actives have a fitted effect of over 80% in size
#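 Eu-cryptate anti-ADP/ADP-d2 competition gives a ratio inversely related to ADP. Enzyme at 25 nM was pre-exposed to compound for 10 min, then given 10 uM ATP for 30 min, 37°C throughout.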
# GLS inhibitor – qHTS for Inhibitors of Glutaminase (GLS) | Glutaminase kidney isoform, mitochondrial (Homo sapiens), O94925 | GLS enzymatic activity, qHTS titration | Potency, µM (series often up to 45.5 µM), inactives show at the top dose activity change, negative = inhibition, usual class: inhibitors | actives 0.21% (n = 410,000); also: potency is read from the fitted curve at half-maximal effect; % is scaled to controls: 0 for no effect and ±100 for the full control effect
#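 hKGA in 45 mM KH2PO4 (pH 8.2), 0.02% Tween-20 with compound, then 1mM L-Glutamine (stock as added) plus glutamate oxidase/HRP/Amplex red coupling mix. Fluorescence read initially and after 30 min at RT; signal change reflects glutamate formation.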
# CCT chaperon mod – High-Throughput Screening for Modulators of Cytosolic Chaperonin Activity. actives 0.3% (n = 360,000). purified chaperonin ATPase assay, HTRF ADP detection, 30 min. activity change, % (no concentration beside the values), hits read low; in the data active = activity change below about -30%; also: % is scaled to controls: 0 for no effect and ±100 for the full control effect
#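 ATPase activity: ADP formed was measured by HTRF Transcreener (665/615 nm ratio) after 30 min at 37 deg C with 10 uM ATP. Compounds screened at one 76 uM concentration against 40 or 20 nM TRiC in Tris pH 7.4/KCl/MgCl2/DTT buffer.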
# IDH1 R132H inh – qHTS for Inhibitors of mutant isocitrate dehydrogenase 1 (IDH1): qHTS. IDH1-R132H enzyme, NADPH consumption, diaphorase/resazurin fluorescence. AID 602179, 2012. Potency, µM (top dose mostly 76.6 µM), for the others: at the top dose activity change, negative = inhibition, most hits filed as inhibitors. actives 0.093% (n = 390,000); also: potency is read from the fitted curve at half-maximal effect; % is scaled to controls: 0 for no effect and ±100 for the full control effect; nearly all actives have a fitted effect of over 65% in size
# Target sequence (O75874 whole entry R132H, stated change not applied): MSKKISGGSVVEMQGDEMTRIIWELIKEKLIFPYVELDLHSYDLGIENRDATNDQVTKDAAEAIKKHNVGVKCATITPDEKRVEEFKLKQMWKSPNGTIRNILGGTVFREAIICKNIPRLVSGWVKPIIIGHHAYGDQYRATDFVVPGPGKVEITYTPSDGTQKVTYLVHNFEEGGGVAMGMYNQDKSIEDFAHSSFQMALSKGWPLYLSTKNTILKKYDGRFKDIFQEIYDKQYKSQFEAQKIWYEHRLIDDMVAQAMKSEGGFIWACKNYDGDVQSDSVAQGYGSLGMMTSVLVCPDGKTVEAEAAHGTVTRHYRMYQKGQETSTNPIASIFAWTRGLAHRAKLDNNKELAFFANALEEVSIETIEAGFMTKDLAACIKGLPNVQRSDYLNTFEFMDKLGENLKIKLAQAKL
#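 IDH1-R132H (0.5 ug/mL) preincubated 30 min with compound, then NADPH (0.016 mM) and alpha-KG (2 mM) added; 80 min at RT, pH 7.5. Remaining NADPH coupled via diaphorase/resazurin to fluorescence (540/590 nm); concentration-response curves normalized to no-enzyme control.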
# GRP78 ERSR act – qHTS for Inducers of the Endoplasmic Reticulum Stress Response (ERSR) in Human Glioma: qHTS | U87-MG GRP78 promoter luciferase reporter, 16 h | Potency, µM, for inactives: at the highest dose activation, hits mostly activators | actives 0.02% (n = 420,000) | AID 602332, 2012; also: potency is read from the fitted curve at half-maximal effect; series mostly up to about 76 µM; % of control where 0% means no effect; nearly all actives have a fitted effect of over 35% in size
#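 Stably transfected U87-MG human glioma cells carrying a GRP78-based luminescent sensor were seeded at 1000 cells/well, pin-dosed with compounds and incubated 16 h. Luciferase reagent was then added, and end-point luminescence was read after 10 min at room temperature.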
# pAkt inh – HTS Assay for Inhibitors of Akt Phophorylation: Primary Screen; Neuro2A IGF-stimulated pAkt S473 HTRF, 20 min; hits give low values; activity change, % for hits at 50 µM; actives 0.32% (n = 360,000); in the data active = activity change below about -80%; also: % is scaled to controls: 0 for no effect and ±100 for the full control effect
#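 Neuro2A cells in DMEM with 0.5% FBS, overnight at 37 deg C, given compound at single 50 µM final, then IGF (6 nM final) for 20 min at 37 deg C. Lysed; phospho-Akt Ser473 by HTRF after 24 h, 665/615 ratio.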
# Active calls of the source: *; i = inactive; ? = inconclusive; · = no result given; [ ] = another dose, or the depositor's remark. Unless noted, calls follow the shape of the dose curve; as a rule, active = well fitted curve in the direction sought with a large enough effect; inconclusive = small, poorly fitted or top-dose-only effect, or another doubt; inactive = no such curve, though single readings can be large; an effect the other way counts as inactive or inconclusive.
SMILES,MmCpn inh,GLS inhibitor,CCT chaperon mod,IDH1 R132H inh,GRP78 ERSR act,pAkt inh
CCCc1cc(=O)n2[nH]c(C)c(-c3ccccc3OC)c2n1,·,3%,-2,-4%,-4%,i
COc1cc2nc(N(C)C)c(CNCc3cccc4ccccc34)cc2c(OC)c1OC,·,·,·,·,-4%,·
O=c1c2c([N+](=O)[O-])cc([N+](=O)[O-])cc2sn1Cc1ccccc1,1%,1.8µM*,1,2%,-16%,i
N#CC1=C(N)n2c(s/c(=C\c3ccco3)c2=O)=C(C#N)C1c1ccco1 (configuration not stated),-7%,11µM*,-10,5%,-3%,i
COc1ccc(O)c(CN2CCC3(CCC(CNC(=O)c4ccco4)O3)CC2)c1 (configuration not stated),·,·,·,·,1%,·
CN(CC(=O)NC1CCCC1)S(=O)(=O)c1cccc(Cl)c1,0%,3%,-5,7%,-3%,i
CC1(C)Cc2c(C#N)c(NCc3ccco3)nc(-c3ccco3)c2CO1,-2%,-22%,0,3%,-11%,-89%*
COc1ccc(/C=N/NC(=O)c2ccc(Br)cc2)cc1Cn1cc(Cl)cn1,-4%,-12%,-1,5%,5%,i
CCCCc1c(O)nc(SCC(=O)N2CCOCC2)n(-c2ccccc2C)c1=O,0%,-5%,0,5%,-3%,-113%*
Cn1cnnc1Sc1ccc(CN2CCOc3ccc(C4=Cc5ccccc5C4)cc3C2)o1,·,·,·,·,-1%,·
O=C1c2cccnc2C(O)N1Cc1ccc(F)cc1 (configuration not stated),0%,6%,-32*,2%,-2%,-95%*
Cc1cccc(C)c1NC(=S)NCCc1ccc(O)c(O)c1,1%,4µM*,-3,3%,16µM*,i
COc1cccc(C(=O)NC2CC3CCCC(C2)N3CC(=O)Nc2ccc(N(C)C)cc2)c1 (configuration not stated),-2%,19%,0,-5%,-1%,i
O=C(Nc1nncs1)C1c2ccccc2Oc2ccccc21,1%,0%,-4,0%,-4%,-102%*
Cc1ccc(NC(=O)NCc2cccn2C)cc1C,1%,7.1µM*,-4,-6%,0%,i
COc1ccc(NC(=O)CN(C)C(=O)CCC2CCCC2)cc1,1%,-9%,-36*,4%,-1%,i
CCOC(=O)C1=C(N)Oc2c(oc(CO)cc2=O)C1c1ccc(Cl)cc1 (configuration not stated),1%,2%,1,4%,0%,i
COc1cc(N(C)C)cc(CN(C)CCc2ccc([N+](=O)[O-])cc2)c1O,·,·,·,·,-3%,·
COCc1ccc(CN2CCOc3c(cc(-c4cc(C)c5cccc(OC)c5n4)cc3OC)C2)o1,·,·,·,·,-5%,·
CCOC(=O)C1=C(N)Oc2c(oc(CO)cc2=O)C1c1c(F)cccc1Cl (configuration not stated),1%,12%,1,7%,-3%,-109%*
CCn1cnc2sc(C(=O)N(Cc3ccc(N(C)C)cc3)Cc3ccco3)c(C)c2c1=O,-4%,38%,-2,0%,-2%,-109%*
O=c1[nH]c(=O)n(Cc2ccccc2)c2nc(-c3ccco3)cc(C(F)(F)F)c12,1%,5%,-6,2%,0%,-110%*
CO[C@H]1[C@H](NC(=O)c2ccsc2)c2ccccc2C12CCN(Cc1cc3ccccc3o1)CC2,·,·,·,·,-3%,·
O=S(=O)(/C=C/c1ccccc1)N1CCC(n2c(C3CCCO3)nc3cccnc32)CC1 (configuration not stated),·,·,·,·,0%,·
COc1c(OC(C)=O)ccc(/C=C/c2ccc3cccc(OC)c3n2)c1[N+](=O)[O-],-1%,12%,-3,?,-3%,i
